CYP2C9 act: activators of human CYP2C9 | P11712 | recombinant CYP2C9, luciferin-H conversion, luminescence; hits give high values; factor 1 = untreated enzyme, 0 = blocked | activation factor at 5 µM | 1.4% of 96,000 active;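 active = activation factor of 2 or more for CYP2C9 at a 5 µM dose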;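 note: 0 = sulfaphenazole-blocked wells and 1 = vehicle-only wells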
CD11b adhes enh: CD11b/CD18-fibrinogen binding enhancement. P05107+P11215. K562 CD11b/CD18 adhesion to fibrinogen, ATPlite luminescence. activation, % at 10 µM. 0.07% of 93,000 active;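 active = 10 µM primary screen giving 50% or more activity, confirmed by 40% or more on retest at that dose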
Target sequence (P05107 whole entry, looked up, other chains not shown): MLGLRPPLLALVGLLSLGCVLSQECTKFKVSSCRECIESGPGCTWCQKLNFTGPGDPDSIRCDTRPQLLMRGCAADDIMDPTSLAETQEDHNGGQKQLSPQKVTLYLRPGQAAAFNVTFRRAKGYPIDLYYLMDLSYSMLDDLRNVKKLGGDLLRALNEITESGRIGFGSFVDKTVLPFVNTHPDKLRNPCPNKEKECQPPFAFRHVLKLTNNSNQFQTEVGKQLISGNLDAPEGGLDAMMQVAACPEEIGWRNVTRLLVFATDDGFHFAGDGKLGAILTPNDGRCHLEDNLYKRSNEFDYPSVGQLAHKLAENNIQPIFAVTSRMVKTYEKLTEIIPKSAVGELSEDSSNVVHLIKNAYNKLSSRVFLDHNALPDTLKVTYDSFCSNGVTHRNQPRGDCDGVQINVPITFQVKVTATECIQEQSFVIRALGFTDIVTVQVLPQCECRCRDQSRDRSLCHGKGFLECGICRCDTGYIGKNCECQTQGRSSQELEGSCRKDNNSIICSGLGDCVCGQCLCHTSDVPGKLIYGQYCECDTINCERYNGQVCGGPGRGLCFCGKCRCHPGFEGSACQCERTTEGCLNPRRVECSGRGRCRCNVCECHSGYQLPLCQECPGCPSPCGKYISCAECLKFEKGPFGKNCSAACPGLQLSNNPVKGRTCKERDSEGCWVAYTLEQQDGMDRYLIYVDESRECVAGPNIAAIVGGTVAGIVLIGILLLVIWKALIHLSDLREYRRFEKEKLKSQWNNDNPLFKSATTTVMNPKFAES
CD11b adhes inh: CD11b/CD18-fibrinogen binding inhibition; K562 CD11b/CD18 adhesion to fibrinogen, ATPlite luminescence; Mn2+ added to activate the integrin; inhibition, % at 10 µM; P05107+P11215; 0.54% of 93,000 active;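 active = primary inhibition of 50% or more at 10 µM, then 40% or more on retest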
CYP2C19 inhib: human CYP2C19 inhibition. P33261. CYP2C19 Supersomes, luciferin-H EGE luminescence, 30 min. inhibition, % at 5 µM. 21% of 96,000 active;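 active = CYP2C19 inhibition above a set limit at 5 µM in the primary screen, cut at about 50% in these data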;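 note: plate controls were negative control wells for no effect and 2.5 mM tranylcypromine positive control for full effect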
CYP2C19 act: increases human CYP2C19 enzyme activity. P33261. recombinant CYP2C19, luciferin-H EGE luminescence; hits give high values; 0 = fully inhibited enzyme, 1 = untreated enzyme. 96,000 tested, under 10 active. AID 1025. activation factor at 5 µM;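 active = activation factor of at least 2 at 5 µM in the primary screen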;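 note: 0 = wells with 2.5 mM tranylcypromine and 1 = vehicle-only wells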
CYP2C9 inh: blocks human cytochrome P450 2C9; P11712; CYP2C9 Supersomes, luciferin-H conversion, luminescence; inhibition, % at 5 µM; 20% of 96,000 active; AID 777;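 active = blocking of liver enzyme CYP2C9 beyond about 50% at 5 µM, limit read from the data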
An asterisk follows results filed as active; / = not tested or not shown. Most compounds without a hit are left out; they make up all but 28% or so of the library.

SMILES | CYP2C9 act | CD11b adhes enh | CD11b adhes inh | CYP2C19 inhib | CYP2C19 act | CYP2C9 inh
O=c1c2cc(N3CCOCC3)ccc2[nH]c(=S)n1CC1CCCO1 (stereo unspecified) | 0.4 | 3.5 | -28.4 | 14.7 | 0.9 | 62.4*
COc1ccc(N2CCN(c3ncccn3)CC2)cc1 | 0.8 | 0.3 | -9.4 | 91.6* | 0.1 | 24.0
O=C(c1cccs1)c1cn(CC(=O)N2CCc3ccccc3C2)c2ccccc12 | 0.1 | -1.6 | -1.2 | 83.5* | 0.2 | 91.3*
Cc1cc(C(=O)COC(=O)Cn2cnc3c2c(=O)n(C)c(=O)n3C)c(C)n1C | 0.9 | 0.9 | -11.5 | -5.2 | 1.1 | 6.7
FC(F)(F)c1cccc(N2CCN(c3nnnn3-c3ccccc3)CC2)c1 | 0 | 5.0 | -1.3 | 98.1* | 0 | 100.0*
COc1ccc(/C=C/C(=O)Nc2cc(C)nn2-c2nc3ccccc3[nH]2)cc1 | / | 2.6 | 61.1 | / | / | /
Cc1cc(F)ccc1NCc1ccncc1 | 0.4 | 4.6 | -1.0 | 82.4* | 0.2 | 61.5*
O=C(NCc1cccs1)c1ccc([N+](=O)[O-])cc1 | / | -2.9 | / | / | / | /
C/C(=N\OCC(=O)Nc1c(C)cc(C)cc1C)c1ccc2c(c1)OCCO2 | / | 0.5 | 2.5 | / | / | /
CC(=O)NC(Cc1c[nH]c2ccccc12)C(=O)OCC(=O)Nc1cc(C)on1 (stereo unspecified) | 0.2 | 0.3 | -9.7 | 87.2* | 0.1 | 84.1*
Cn1c(SCCCC(=O)c2ccc(Br)cc2)nnc1-c1ccncc1 | 0.1 | -0.4 | 7.2 | 74.8* | 0.3 | 93.0*
O=C(Oc1cccc2cccnc12)c1ccc(Br)o1 | 1 | -0.4 | -8.8 | -5.7 | 1.1 | -4.3
COc1ccccc1N1CCN(S(=O)(=O)c2cnc[nH]2)CC1 | 0 | -3.8 | -2.5 | 95.0* | 0.1 | 100.3*
COc1ccc(CNC(=O)C2CCC(CNS(=O)(=O)c3cccc4nsnc34)CC2)cc1 (stereo unspecified) | 1 | 2.4 | -2.8 | -0.2 | 1 | 2.0
Nc1nc(N2CCN(C/C=C/c3ccccc3)CC2)nc2ccccc12 | 0.3 | -0.1 | -8.7 | 51.3* | 0.5 | 70.3*
COc1ccc(-c2csc(/C(C#N)=C(\O)CSc3nccn3C)n2)cc1OC | 0.3 | -1.8 | -5.3 | 19.0 | 0.8 | 68.7*
O=C(O)COc1cccc(NC(=O)c2ccccc2)c1 | 1.2 | 0.1 | 0.1 | -18.9 | 1.2 | -17.5
CCc1cccc(CC)c1NC(=O)C1SC(=Nc2ccccc2C)C(c2nc3ccccc3s2)=C1N (stereo unspecified) | 1 | 15.0 | 3.3 | -12.5 | 1.1 | -1.8
CCOc1cc(S(=O)(=O)Nc2ccc(Cl)cn2)ccc1F | 0 | 2.1 | 6.8 | 28.7 | 0.7 | 95.8*
CCOC(=O)c1c(-c2ccc(C)o2)csc1N | 0.7 | -0.6 | 11.1 | 58.8* | 0.4 | 28.9
O=C(CCOc1ccccc1)Nc1ccc(S(=O)(=O)N2CCCC2)cc1 | 0.1 | -2.3 | 5.9 | 50.0* | 0.5 | 85.8*
CCN(CC)S(=O)(=O)c1ccc(C(=O)NCCc2cc3c(OC)ccc(OC)c3[nH]c2=O)cc1 | 0.2 | / | / | 34.5 | 0.7 | 84.6*
COc1ccc(C(=O)Oc2ccc3c(c2)OCO3)cc1OC | 1 | 22.2 | 2.5 | -0.7 | 1 | 2.6
COc1ccc(Oc2nc(C)cc(C)c2S(C)(=O)=O)cc1 | 0.9 | / | / | 14.5 | 0.9 | 5.5
N#Cc1c(N)oc(-c2ccc3c(c2)OCO3)c1-c1ccc2c(c1)OCO2 | 0.1 | 4.0 | -34.2 | 95.6* | 0 | 86.8*
SMILES | CYP2C9 act | CD11b adhes enh | CD11b adhes inh | CYP2C19 inhib | CYP2C19 act | CYP2C9 inh
c1ccc2c(c1)ncn2CCCOc1ccc2c(c1)CCC2 | 0.6 | -3.2 | 53.4 | 40.0 | 0.6 | 39.0
N#CCCCCN1c2cccc3cccc(c23)S1(=O)=O | 4.9* | -0.7 | -11.7 | 85.3* | 0.1 | -388.5
COC(=O)c1sc2cc(C(F)(F)F)cnc2c1-c1cccnc1 | 0.5 | 2.8 | -4.7 | 38.4 | 0.6 | 51.7*
CCN(CC(=O)Nc1cc(Cl)ccc1C)c1ncnc2sc(C)c(C)c12 | / | -3.3 | 47.3 | / | / | /
O=C(CN1CCC(C(=O)c2ccc(F)cc2)CC1)Nc1ccccc1 | 0.4 | -1.5 | 11.0 | 36.8 | 0.6 | 57.0*
O=c1c(/C=N/O)c(Nc2ccccc2)nc2ccccn12 | 0.5 | -1.0 | -8.2 | 19.5 | 0.8 | 50.1*
CCOC(=O)c1c(C)c(C(=O)NC2CCCCCC2)c(C)n1C | 1.6 | 0.7 | -8.6 | -4.4 | 1 | -60.4
CC(=O)Oc1ccc(C(=O)[C@H]2[C@H]3C(=O)N(c4ccc5ccccc5c4)C(=O)[C@H]3[C@@H]3C=CC=NN32)cc1 | / | 4.8 | 56.5 | / | / | /
CC(C)NC(=O)NC(=O)COC(=O)c1ccccc1Oc1ccccc1 | 0.5 | 4.7 | 13.5 | 45.9 | 0.5 | 46.7
C=CCOC(=O)C1=C(C)NC(SCC)=C(C#N)C1c1ccc(Cl)cc1 (stereo unspecified) | 0.1 | -8.0 | 0.3 | 53.2* | 0.5 | 85.9*
Cc1ccc(CSC2=NCCN2C(=O)C2CC2)cc1 | 0.8 | -0.8 | -8.4 | 92.4* | 0.1 | 19.4
O=C(CN1CCN(c2ccccn2)CC1)Nc1ccc(OCc2ccccc2)cc1 | 0.7 | / | / | 7.5 | 0.9 | 30.9
CC(=O)c1ccc(O)c(CO)c1 | 1.1 | -0.6 | -8.9 | -17.8 | 1.2 | -6.8
COc1ccc2c(c1)C1NC(=S)NC(C)(O2)C1C(=O)Nc1ccccc1C (stereo unspecified) | 1 | -3.8 | 26.0 | 3.5 | 1 | 1.4
CCC(CC)C(=O)Nc1cccc(C(=O)c2ccccc2)c1 | 0.4 | -2.3 | 6.0 | 69.5* | 0.3 | 55.4*
COc1ccc(C(=O)NCC(=O)OC2CCCCC2=O)cc1 (stereo unspecified) | 1 | -3.0 | -8.9 | 80.6* | 0.2 | -0.1
CC(C)C(C)(C#N)NC(=O)CSc1nnc(-c2ccccc2)o1 (stereo unspecified) | 0.9 | -0.2 | -0.2 | 67.8* | 0.3 | 9.4
Cc1cc(Nc2ccccc2)n(-c2nc3ccccc3[nH]2)n1 | 0.3 | 0.0 | -4.7 | 22.7 | 0.8 | 69.2*
Cc1nonc1OC(C)CNc1ccc([N+](=O)[O-])cc1 (stereo unspecified) | 0.4 | -0.2 | 3.5 | 97.8* | 0 | 62.7*
CCc1cccc2c(C=C(C#N)C#N)cn(CC(=O)N3CCCC3)c12 | 1 | / | / | -7.5 | 1.1 | -3.6
CCCn1c(SCc2cc(=O)[nH]c3ccccc23)nc2c1c(=O)n(C)c(=O)n2C | 1 | -5.9 | -11.2 | -5.0 | 1.1 | -2.7
C=CCn1c(O)c(CN2CCOCC2)c(C)c(C#N)c1=O | 0.9 | -1.8 | -9.4 | -0.8 | 1 | 8.0
CC(C)CCNC(=O)Cn1cc2c(n1)CCCCC2 | 0.5 | -0.9 | 1.6 | 6.2 | 0.9 | 48.8
